Assays:
Assay in all cases: DAPPL (digital affinity profiling via proximity ligation, sequencing); 10 mM Tris-HCl pH 7.5, 50 mM NaCl, 1 mM DTT, 4% glycerol, room temperature, 30 min; GST-TFs on glutathione beads, 16-mer random dsDNA library, 0.1% formaldehyde crosslink after washing; high values mean tight binding
FEV = target: T1, FEV (Homo sapiens, UniProt Q99581 1-238); details: protein: recombinant; tags: N-terminal GST; dsDNA, one strand shown
T1 sequence: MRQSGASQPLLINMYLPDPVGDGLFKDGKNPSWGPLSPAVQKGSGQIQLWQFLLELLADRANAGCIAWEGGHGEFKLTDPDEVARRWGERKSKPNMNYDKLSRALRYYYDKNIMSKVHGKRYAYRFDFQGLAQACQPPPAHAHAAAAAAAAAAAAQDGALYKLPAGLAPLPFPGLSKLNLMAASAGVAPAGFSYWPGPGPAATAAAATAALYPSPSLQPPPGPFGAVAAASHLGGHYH
Summary of the method: (§1)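 Binding signal is each hexamer's read frequency for a factor divided by its frequency in the tag-only sample. The factors were GST-fused human transcription factors from yeast, captured on glutathione beads, DNA-barcoded and pooled with that sample. Pools were incubated with 200 nmole of a random double-stranded 16-mer DNA library in Tris/NaCl/DTT/glycerol buffer at room temperature for 30 min, then washed, crosslinked with 0.1% formaldehyde, proximity-ligated with BsaI/T4 ligase (1 h, 37 °C), PCR-amplified and sequenced on an Illumina NextSeq500.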

ETV5 = ETV5 (Homo sapiens, UniProt P41161 1-510); details: protein: recombinant; tags: N-terminal GST; dsDNA, one strand shown
Chain of ETV5 (P41161 whole entry): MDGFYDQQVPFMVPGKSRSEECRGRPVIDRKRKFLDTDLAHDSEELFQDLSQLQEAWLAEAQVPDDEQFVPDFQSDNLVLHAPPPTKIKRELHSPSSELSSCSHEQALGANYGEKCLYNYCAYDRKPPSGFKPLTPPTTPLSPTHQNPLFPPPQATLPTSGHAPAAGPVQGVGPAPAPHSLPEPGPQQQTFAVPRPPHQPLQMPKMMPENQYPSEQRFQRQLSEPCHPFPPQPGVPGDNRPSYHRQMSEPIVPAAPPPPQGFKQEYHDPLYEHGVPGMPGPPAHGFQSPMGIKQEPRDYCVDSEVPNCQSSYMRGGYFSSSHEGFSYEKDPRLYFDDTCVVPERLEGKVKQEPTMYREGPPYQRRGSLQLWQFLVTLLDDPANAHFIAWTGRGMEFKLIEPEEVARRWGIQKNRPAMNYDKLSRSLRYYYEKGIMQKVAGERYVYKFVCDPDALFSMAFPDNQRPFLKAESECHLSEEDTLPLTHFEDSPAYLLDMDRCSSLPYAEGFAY
Summary of the method: as §1

HSF1 = HSF1 (Homo sapiens, UniProt Q00613 1-529); details: protein: recombinant; tags: N-terminal GST; chain copies: 3; dsDNA, one strand shown
Chain of HSF1 (Q00613 whole entry): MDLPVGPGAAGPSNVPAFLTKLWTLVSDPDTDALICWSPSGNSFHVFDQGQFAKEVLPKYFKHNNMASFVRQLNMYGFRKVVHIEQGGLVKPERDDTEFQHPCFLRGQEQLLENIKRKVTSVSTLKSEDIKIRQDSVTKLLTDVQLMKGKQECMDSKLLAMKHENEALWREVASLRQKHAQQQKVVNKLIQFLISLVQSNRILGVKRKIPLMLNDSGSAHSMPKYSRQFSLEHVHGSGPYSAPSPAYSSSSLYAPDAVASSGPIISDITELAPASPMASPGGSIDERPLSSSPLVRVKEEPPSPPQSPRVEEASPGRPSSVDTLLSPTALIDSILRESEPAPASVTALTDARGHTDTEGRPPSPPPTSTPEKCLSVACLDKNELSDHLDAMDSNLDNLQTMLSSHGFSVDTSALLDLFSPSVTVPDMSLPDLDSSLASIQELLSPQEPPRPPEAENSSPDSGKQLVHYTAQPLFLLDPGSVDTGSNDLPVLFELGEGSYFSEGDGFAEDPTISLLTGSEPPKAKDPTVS
Summary of the method: as §1

ELF4 = ELF4 (Homo sapiens, UniProt Q99607 1-663); details: protein: recombinant; tags: N-terminal GST; dsDNA, one strand shown
Chain of ELF4 (Q99607 whole entry): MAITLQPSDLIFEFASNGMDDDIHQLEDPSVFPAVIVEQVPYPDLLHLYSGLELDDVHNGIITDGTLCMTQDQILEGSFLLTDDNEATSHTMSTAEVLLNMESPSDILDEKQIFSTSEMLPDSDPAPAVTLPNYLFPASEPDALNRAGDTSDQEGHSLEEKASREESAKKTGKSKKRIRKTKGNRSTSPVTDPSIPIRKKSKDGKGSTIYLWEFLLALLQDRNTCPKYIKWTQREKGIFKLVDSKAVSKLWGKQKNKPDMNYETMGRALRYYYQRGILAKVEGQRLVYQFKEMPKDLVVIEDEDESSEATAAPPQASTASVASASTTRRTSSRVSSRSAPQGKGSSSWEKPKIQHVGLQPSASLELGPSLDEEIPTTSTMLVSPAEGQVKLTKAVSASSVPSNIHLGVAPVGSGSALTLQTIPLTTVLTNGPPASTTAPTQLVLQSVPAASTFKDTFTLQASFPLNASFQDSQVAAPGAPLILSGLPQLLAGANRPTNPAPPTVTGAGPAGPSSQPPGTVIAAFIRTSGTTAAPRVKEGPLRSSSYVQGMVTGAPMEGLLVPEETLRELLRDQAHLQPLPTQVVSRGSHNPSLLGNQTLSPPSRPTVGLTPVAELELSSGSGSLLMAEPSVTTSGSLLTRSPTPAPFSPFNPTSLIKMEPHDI
Summary of the method: as §1

ELK4 = target: T2, ELK4 (Homo sapiens, UniProt P28324-2 1-405); details: protein: recombinant; tags: N-terminal GST; dsDNA, one strand shown
T2 sequence: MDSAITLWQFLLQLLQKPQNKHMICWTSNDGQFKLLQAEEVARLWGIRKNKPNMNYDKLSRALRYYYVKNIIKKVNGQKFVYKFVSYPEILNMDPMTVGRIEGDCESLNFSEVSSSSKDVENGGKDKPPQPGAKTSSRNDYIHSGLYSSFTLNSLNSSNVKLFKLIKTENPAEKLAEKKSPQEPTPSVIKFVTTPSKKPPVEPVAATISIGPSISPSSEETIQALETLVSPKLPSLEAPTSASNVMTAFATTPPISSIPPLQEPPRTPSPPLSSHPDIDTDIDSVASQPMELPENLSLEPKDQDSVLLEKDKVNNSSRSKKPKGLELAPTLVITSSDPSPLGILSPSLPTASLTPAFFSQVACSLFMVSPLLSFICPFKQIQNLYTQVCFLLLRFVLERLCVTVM
Summary of the method: as §1

ETV2 = target: T3, ETV2 (Homo sapiens, UniProt O00321 1-342); details: protein: recombinant; tags: N-terminal GST; dsDNA, one strand shown
T3 sequence: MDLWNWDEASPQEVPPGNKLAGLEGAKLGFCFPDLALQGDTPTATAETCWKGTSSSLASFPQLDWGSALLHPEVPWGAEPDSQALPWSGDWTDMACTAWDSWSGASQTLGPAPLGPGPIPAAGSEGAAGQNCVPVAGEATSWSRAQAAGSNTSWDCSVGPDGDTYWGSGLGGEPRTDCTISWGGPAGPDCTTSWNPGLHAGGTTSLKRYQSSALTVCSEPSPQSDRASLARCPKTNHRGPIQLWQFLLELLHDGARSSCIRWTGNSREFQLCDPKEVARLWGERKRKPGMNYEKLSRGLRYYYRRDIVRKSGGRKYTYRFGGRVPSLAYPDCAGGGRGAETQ
Summary of the method: as §1

CRX = CRX (Homo sapiens, UniProt O43186 1-299); details: protein: recombinant; tags: N-terminal GST; dsDNA, one strand shown
Chain of CRX (O43186 whole entry): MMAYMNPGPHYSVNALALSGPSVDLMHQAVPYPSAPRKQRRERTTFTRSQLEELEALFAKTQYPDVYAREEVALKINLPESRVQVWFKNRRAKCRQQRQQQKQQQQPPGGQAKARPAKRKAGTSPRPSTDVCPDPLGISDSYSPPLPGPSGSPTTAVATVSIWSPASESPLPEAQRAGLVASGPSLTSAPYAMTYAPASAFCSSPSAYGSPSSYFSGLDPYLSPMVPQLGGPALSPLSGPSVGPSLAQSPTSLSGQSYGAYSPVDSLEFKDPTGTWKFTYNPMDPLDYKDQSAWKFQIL
Summary of the method: as §1

ETV1 = ETV1 (Homo sapiens, UniProt P50549 1-477); details: protein: recombinant; tags: N-terminal GST; dsDNA, one strand shown
Chain of ETV1 (P50549 whole entry): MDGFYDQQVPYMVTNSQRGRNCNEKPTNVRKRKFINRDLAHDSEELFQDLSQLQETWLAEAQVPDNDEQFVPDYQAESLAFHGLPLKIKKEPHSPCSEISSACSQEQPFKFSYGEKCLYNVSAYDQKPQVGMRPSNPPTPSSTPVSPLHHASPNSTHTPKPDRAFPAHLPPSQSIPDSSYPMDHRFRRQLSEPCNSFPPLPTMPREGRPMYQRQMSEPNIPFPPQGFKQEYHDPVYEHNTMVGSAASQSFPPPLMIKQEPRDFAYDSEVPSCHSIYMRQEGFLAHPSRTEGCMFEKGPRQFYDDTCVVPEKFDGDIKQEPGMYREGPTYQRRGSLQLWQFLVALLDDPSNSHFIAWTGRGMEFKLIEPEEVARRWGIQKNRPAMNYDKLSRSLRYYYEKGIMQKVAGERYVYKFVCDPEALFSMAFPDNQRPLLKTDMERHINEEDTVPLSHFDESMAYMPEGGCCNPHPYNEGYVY
Summary of the method: as §1

ERF = target: T4, ERF (Homo sapiens, UniProt P50548 1-548); details: protein: recombinant; tags: N-terminal GST; dsDNA, one strand shown
T4 sequence: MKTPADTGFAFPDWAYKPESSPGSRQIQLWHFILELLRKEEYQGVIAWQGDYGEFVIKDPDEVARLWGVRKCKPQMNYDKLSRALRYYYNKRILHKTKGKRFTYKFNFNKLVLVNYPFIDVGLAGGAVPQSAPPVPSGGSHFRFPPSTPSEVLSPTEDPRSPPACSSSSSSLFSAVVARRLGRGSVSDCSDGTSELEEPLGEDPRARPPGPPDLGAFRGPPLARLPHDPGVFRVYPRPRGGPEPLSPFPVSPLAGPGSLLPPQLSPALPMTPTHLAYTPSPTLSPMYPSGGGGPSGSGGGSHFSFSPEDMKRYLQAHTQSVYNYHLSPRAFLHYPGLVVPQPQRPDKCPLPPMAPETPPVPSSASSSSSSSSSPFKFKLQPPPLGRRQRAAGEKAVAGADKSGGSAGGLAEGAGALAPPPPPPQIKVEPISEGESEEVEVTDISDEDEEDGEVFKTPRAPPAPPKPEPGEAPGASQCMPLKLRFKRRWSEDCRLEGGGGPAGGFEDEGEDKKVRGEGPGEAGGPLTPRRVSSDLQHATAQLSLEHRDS
Summary of the method: as §1

ETV3L = target: T5, ETV3L (Homo sapiens, UniProt Q6ZN32 1-361); details: protein: recombinant; tags: N-terminal GST; dsDNA, one strand shown
T5 sequence: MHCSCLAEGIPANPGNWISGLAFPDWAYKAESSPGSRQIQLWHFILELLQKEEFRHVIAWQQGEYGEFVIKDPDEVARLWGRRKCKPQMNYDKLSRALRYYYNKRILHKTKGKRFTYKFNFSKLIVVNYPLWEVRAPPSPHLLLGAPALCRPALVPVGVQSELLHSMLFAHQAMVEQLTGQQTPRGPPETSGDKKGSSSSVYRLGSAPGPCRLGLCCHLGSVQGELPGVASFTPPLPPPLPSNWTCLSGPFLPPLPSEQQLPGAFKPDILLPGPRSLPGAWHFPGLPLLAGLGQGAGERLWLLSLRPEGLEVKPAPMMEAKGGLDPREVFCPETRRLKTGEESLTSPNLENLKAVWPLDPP
Summary of the method: as §1

ETS2 = target: T6, ETS2 (Homo sapiens, UniProt P15036 1-469); details: protein: recombinant; tags: N-terminal GST; dsDNA, one strand shown
T6 sequence: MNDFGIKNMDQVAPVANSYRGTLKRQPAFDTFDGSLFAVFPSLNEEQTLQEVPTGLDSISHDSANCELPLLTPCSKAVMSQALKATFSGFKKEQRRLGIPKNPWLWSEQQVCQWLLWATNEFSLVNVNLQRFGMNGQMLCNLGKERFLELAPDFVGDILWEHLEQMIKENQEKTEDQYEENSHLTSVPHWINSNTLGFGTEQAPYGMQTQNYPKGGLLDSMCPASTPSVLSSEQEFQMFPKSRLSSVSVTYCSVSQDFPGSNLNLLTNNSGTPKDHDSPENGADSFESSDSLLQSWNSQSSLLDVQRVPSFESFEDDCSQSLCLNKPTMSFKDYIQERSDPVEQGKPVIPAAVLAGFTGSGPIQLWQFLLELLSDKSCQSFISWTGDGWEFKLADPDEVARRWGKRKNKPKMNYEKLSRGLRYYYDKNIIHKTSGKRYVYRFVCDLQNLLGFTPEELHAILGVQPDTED
Summary of the method: as §1

SPDEF = target: T7, SPDEF (Homo sapiens, UniProt O95238 1-335); details: protein: recombinant; tags: N-terminal GST; dsDNA, one strand shown
T7 sequence: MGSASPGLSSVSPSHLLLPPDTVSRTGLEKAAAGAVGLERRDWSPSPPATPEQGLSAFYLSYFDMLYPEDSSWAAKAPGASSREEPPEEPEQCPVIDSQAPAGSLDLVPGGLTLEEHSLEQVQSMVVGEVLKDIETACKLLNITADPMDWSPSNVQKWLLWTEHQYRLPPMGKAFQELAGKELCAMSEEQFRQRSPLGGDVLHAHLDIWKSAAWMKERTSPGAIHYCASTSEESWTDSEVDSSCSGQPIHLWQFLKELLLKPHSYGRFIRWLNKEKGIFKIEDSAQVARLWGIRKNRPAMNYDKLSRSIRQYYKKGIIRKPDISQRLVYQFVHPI
Summary of the method: as §1

ETV7 = target: T8, ETV7 (Homo sapiens, UniProt Q9Y603 1-341); details: protein: recombinant; tags: N-terminal GST; dsDNA, one strand shown
T8 sequence: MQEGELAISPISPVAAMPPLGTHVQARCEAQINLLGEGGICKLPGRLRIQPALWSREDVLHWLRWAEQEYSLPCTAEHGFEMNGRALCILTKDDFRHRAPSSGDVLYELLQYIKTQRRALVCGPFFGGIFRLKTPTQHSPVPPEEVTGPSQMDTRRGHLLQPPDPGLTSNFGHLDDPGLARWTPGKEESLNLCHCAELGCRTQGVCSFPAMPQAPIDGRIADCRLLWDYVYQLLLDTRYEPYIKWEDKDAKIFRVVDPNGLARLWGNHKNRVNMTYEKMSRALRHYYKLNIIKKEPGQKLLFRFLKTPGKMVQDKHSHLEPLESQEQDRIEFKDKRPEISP
Summary of the method: as §1

ELF5 = target: T9, ELF5 (Homo sapiens, UniProt Q9UKW6-2 1-255); details: protein: recombinant; tags: N-terminal GST; dsDNA, one strand shown
T9 sequence: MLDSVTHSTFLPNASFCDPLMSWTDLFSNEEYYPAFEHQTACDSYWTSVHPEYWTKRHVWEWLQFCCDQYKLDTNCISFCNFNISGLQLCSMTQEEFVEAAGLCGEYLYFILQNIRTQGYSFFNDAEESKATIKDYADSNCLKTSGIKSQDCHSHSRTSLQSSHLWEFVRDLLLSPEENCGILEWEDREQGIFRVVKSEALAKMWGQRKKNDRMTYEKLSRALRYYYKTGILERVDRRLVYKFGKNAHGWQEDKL
Summary of the method: as §1

ETV3 = target: T10, ETV3 (Homo sapiens, UniProt P41162-2 1-143); details: protein: recombinant; tags: N-terminal GST; dsDNA, one strand shown
T10 sequence: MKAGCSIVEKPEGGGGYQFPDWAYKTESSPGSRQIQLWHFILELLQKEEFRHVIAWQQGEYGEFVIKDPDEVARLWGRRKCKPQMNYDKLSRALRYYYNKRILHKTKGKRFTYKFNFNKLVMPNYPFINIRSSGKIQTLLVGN
Summary of the method: as §1

ETV6 = ETV6 (Homo sapiens, UniProt P41212 1-452); details: protein: recombinant; tags: N-terminal GST; dsDNA, one strand shown
Chain of ETV6 (P41212 whole entry): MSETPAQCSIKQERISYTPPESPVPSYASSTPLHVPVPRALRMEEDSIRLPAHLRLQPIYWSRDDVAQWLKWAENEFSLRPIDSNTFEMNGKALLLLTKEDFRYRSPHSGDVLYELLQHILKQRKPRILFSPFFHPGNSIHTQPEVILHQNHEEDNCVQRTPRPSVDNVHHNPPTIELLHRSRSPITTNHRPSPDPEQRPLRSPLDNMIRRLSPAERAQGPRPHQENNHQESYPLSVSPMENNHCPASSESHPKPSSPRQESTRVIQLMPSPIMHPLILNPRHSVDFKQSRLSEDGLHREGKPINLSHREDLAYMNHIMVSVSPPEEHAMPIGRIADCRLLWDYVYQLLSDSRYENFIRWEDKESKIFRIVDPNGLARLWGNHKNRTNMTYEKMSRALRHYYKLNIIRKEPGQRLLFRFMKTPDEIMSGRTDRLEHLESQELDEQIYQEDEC
Summary of the method: as §1

## ATTGTC
FEV
  binding signal: 1.11 fold enrichment (6-mer frequency, TF over GST control)
ETV5
  binding signal: 1.14 fold enrichment (6-mer frequency, TF over GST control)
HSF1
  binding signal: 1.04 fold enrichment (6-mer frequency, TF over GST control)
ELF4
  binding signal: 1.08 fold enrichment (6-mer frequency, TF over GST control)
ELK4
  binding signal: 1.17 fold enrichment (6-mer frequency, TF over GST control)
ETV2
  binding signal: 1.14 fold enrichment (6-mer frequency, TF over GST control)
CRX
  binding signal: 1.06 fold enrichment (6-mer frequency, TF over GST control)
ETV1
  binding signal: 1.21 fold enrichment (6-mer frequency, TF over GST control)
ERF
  binding signal: 1.23 fold enrichment (6-mer frequency, TF over GST control)
ETV3L
  binding signal: 1.14 fold enrichment (6-mer frequency, TF over GST control)
ETS2
  binding signal: 1.17 fold enrichment (6-mer frequency, TF over GST control)
SPDEF
  binding signal: 1.17 fold enrichment (6-mer frequency, TF over GST control)
ETV7
  binding signal: 1.23 fold enrichment (6-mer frequency, TF over GST control)
ELF5
  binding signal: 1.2 fold enrichment (6-mer frequency, TF over GST control)
ETV3
  binding signal: 1.22 fold enrichment (6-mer frequency, TF over GST control)
ETV6
  binding signal: 1.13 fold enrichment (6-mer frequency, TF over GST control)

Source: article PMC7862700, “An all-to-all approach to the identification of sequence-specific readers for epigenetic DNA modifications on cytosine”
